# From PubChem BioAssay
# Abeta yeast res – qHTS for compounds that reverse cellular toxicity of Amyloid beta (A-beta) peptide in yeast: Primary Screen. yeast expressing A-beta42, growth rescue, OD600, 48 h; response scale: 0% DMSO, 100% iron-clioquinol control. Potency, µM (top dose mostly 46.1 µM), usual class: activators. hit rate 0.063% among 410,000. AID 1347071, 2019; further: nearly all actives have a fitted effect of over 55% in size
#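 Yeast A-beta toxicity model in growth medium with pinned compounds, 48 h at 30 C; growth read as absorbance at 600 nm. Normalized to FeCl3/clioquinol equimolar mix (positive) and DMSO (negative).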
# Mito fusion act – qHTS Assay for Small Molecule Inhibitors of Mitochondrial Division or Activators of Mitochondrial Fusion; S. cerevisiae fusion-defective mutant growth rescue, CellTiterGlo 48 h; Potency, µM (series often up to 46.1 µM), without a hit: at the top dose growth rescue (activation), most hits filed as activators; hit rate 0.23% among 320,000; AID 485298, 2010; further: % of control where 0% means no effect; nearly all actives have a fitted effect of over 45% in size
#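 Temperature-sensitive fusion-defective S. cerevisiae (e.g. fzo1-1, mgm1-5) were grown with compound in YPEG medium (3% ethanol, 3% glycerol) for 48 hours at 37C. Growth rescue was measured as viability by CellTiterGlo luminescence after 10 minutes at ambient.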
# AT treatment – qHTS Assay for Identifying a Potential Treatment of Ataxia-Telangiectasia | hit rate 0.19% among 320,000 | Potency, µM (highest dose often 57.5 µM), for the others: at the top dose activation, hits mostly activators | F2112 A-T fibroblasts, KAP-1 phosphorylation AlphaLISA; neocarzinostatin DNA damage 30 min before lysis; further: % of control where 0% means no effect; nearly all actives have a fitted effect of over 45% in size
#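 hTERT-immortalized A-T patient fibroblasts (F2112), 500 cells/well in OPTI-MEM, 1% FBS, got compounds for 60 min, then NCS for 30 min at 37C. Lysates were then assayed for phospho-KAP-1 by AlphaLISA (anti-pKAP1 donor, anti-KAP1 acceptor beads), 6 hr at 25C.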
# FUS suppressor – qHTS for Suppressors of FUS Proteinopathy: Primary screen using FUS-linked yeast assay | Potency, µM (highest dose often 76.6 µM), hits mostly activators | hit rate 0.24% among 390,000 | S. cerevisiae FUS-expressing, growth rescue, OD600, 24 h | AID 1347120, 2019;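 further: plate controls were DMSO vehicle for no effect and reference control for full effect; nearly all actives have a fitted effect of over 55% in size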
#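 Quantitative HTS measuring growth restoration of FUS-toxic yeast. Galactose-induced cells (OD 0.005) were exposed 24hr at 30C to compounds at several concentrations, then absorbance at 600 nm was recorded.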
# TDP43 rescue – qHTS of TDP-43 Inhibitors | hit rate 1.8% among 410,000 | TDP-43 expressing yeast growth rescue, BacTiter-Glo, 24 h | Potency, µM (top dose mostly 46.1 µM), inactives show at the highest dose growth rescue (activation), most hits filed as activators; further: % of control where 0% means no effect; nearly all actives have a fitted effect of over 50% in size
#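 Luminescence from BacTiter-Glo reports growth of TDP-43-expressing yeast after 24 hr at 30 deg C with compound. Cells were raffinose-pregrown to mid-log, then seeded in galactose medium at OD600=0.02.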
# aSyn yeast inh – qHTS of alpha-syn Inhibitors; Potency, µM (series often up to 46.1 µM), without a hit: top-dose growth rescue (activation), usual class: activators; AID 652106, 2013; Yeast expressing alpha-synuclein, growth rescue, BacTiter-Glo, 24 h; hit rate 0.14% among 370,000; further: % of control where 0% means no effect; nearly all actives have a fitted effect of over 65% in size
#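 Readout is rescue of growth in alpha-synuclein-expressing yeast, so inhibitors of toxicity appear as activators. Growth after 24 hr at 30 deg C in galactose medium is quantified by luminescence.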
# * hit, by the source's call; i = inactive; ? = inconclusive; / = no result shown; [ ] = another dose, or the depositor's remark. Compounds with a hit are over-represented: about 2.4% of the library has one in this group of screens. The call rests on the fitted dose curve; in most records, active means well fitted curve in the direction sought with a large enough effect; inconclusive means small, poorly fitted or top-dose-only effect, or another doubt; inactive means no such curve, though single readings can be large; an effect the other way counts as inactive or inconclusive. Potency means the concentration at half of the fitted maximal effect.
SMILES,Abeta yeast res,Mito fusion act,AT treatment,FUS suppressor,TDP43 rescue,aSyn yeast inh
C/C(=N/NC(=O)CSc1nnc(-c2ccccc2)n1-c1ccc(Cl)cc1)c1cccc(O)c1,/,/,/,i,/,/
Cc1cc(/C=C(\C#N)C(=O)NCc2ccccc2)cc(C)c1O,i,2.4%,5.9%,i,-4.3%,0.6%
COc1ccc(C(C#N)=Cc2ccccc2OC)cc1,i,/,/,i,20µM*,-9.1%
Cc1ccc(SCc2nc(N)nc(Nc3ccccc3C)n2)cc1C,i,25.3%,-2.5%,?,17.8µM*,2.5%
COc1ccc2[nH]c(-c3ccccc3)cc2c1,i,-20.7%,-3.3%,i,12.6µM*,0.5%
Cc1ccccc1-c1nn2c(=O)cc(CN3CCN(C(=O)c4ccccc4Br)CC3)nc2s1,i,/,/,i,-12.5%,/
C=CCN1[C@@H](C)COc2cc(F)ccc2S1(=O)=O,/,/,/,i,/,/
Cc1ccc(/C=C(\NC(=O)c2ccc(C)cc2)c2nc(=S)[nH][nH]2)cc1,i,5.2%,-1.3%,i,20µM*,27.8%
CCOc1cc2[nH]c(=O)n(Cc3ccc(C(=O)N4CCN(c5cccc(Cl)c5)CC4)cc3)c(=O)c2cc1OCC,i,/,/,i,0.0%[9.22 µM],/
Cc1ccccc1C(=O)Nc1sc2c(c1C(=O)N1CCCCC1)CCC(C)C2 (stereo not drawn),i,/,/,i,17.8µM*,/
Oc1c(Cl)cc(Cl)cc1/C=N/NC(=S)NC1CC2C=CC1C2 (stereo not drawn),?,7.3%,1.6%,i,-6.4%[1.82 µM],1.0%
Cc1ccc(SCc2nc(N)nc(Nc3ccccc3C)n2)c(C)c1,?,18.8%,9.9%,i,?,8.0%
Cn1cnc([N+](=O)[O-])c1S(=O)(=O)Oc1cccc2ccccc12,i,/,/,i,?,-46.5%
CCCCCCCCCCCCCCCCOC(=O)N1CCN(/[N+]([O-])=N/Oc2ccc([N+](=O)[O-])cc2[N+](C)=O)CC1,/,/,/,/,/,-11.6%
Cc1ccccc1C(=O)Nc1sc2c(c1C(=O)N1CCC(C)CC1)CCC(C)C2 (stereo not drawn),i,/,/,i,26.5%,/
Cc1cc(C(=O)CSc2nnc(Cc3ccccc3)o2)c(C)n1Cc1ccc2c(c1)OCO2,i,13.0%,2.5%,i,8.0%,-2.9%
C=CCn1c(C)cc(C(=O)CSc2nnc(Cc3ccccc3)o2)c1C,?,-19.7%,-0.1%,i,2.51µM*,2.5%
O=C(c1cc(-c2ccccc2)on1)N1CCC(Oc2cccnc2)CC1,/,/,/,i,/,/
CCOC(=O)C1=NN(C(=O)c2ccc(C)cc2)C(O)(c2ccc(Cl)cc2)C1 (stereo not drawn),i,-1.4%,-4.2%,?,12.6µM*,?
CCC[N+](C)(C)c1ccc(/C=C/c2ccnc3ccccc23)cc1,/,/,/,/,/,-62.9%
CCOC(=O)[C@]12CCCCC/C=C\1N(CCc1ccc(Cl)cc1)C(=O)[C@H]2CC(=O)N1CCCC1,/,/,/,i,/,/
Cc1ccc(Cn2c(CNS(=O)(=O)c3c(C)cc(C)cc3C)nc3cccnc32)cc1,i,/,/,?,10.2%,/
Cc1noc(C)c1S(=O)(=O)Nc1ccc(C(=O)Nc2ccc(C(C)C)cc2)cc1,i,/,/,i,4.3%,/
O=C(CCCCl)NC(=S)Nc1cc(C(F)(F)F)ccc1N1CCOCC1,?,-25.0%,1.2%,i,12.6µM*,0.0%
COc1cc(/C=C(\C#N)c2nc3ccccc3n2C)cc(OC)c1OC,i,/,/,i,29.4%,/
SMILES,Abeta yeast res,Mito fusion act,AT treatment,FUS suppressor,TDP43 rescue,aSyn yeast inh
Cc1cccc(C)c1NC(=O)CN1C(=O)c2cccc3cccc1c23,i,/,/,i,28.0%[9.22 µM],/
CCOc1ccc(CCNC(=O)c2cc3ccsc3n2C)cc1OC,/,/,/,i,/,/
Oc1ccccc1C=NNC(=S)Nc1ccc(F)cc1,i,/,/,i,?,22.4µM*
CCOC(=O)c1nc(NNC(C)=O)sc1C,i,19.4%,0.3%,i,-16.4%,2.5%
COC(=O)C[C@@H]1CC[C@H]2[C@@H](COc3ccc(NC(=O)c4ccc(C(F)(F)F)cc4)cc3C(=O)N2C)O1,/,/,/,i,/,/
Brc1ccccc1C1CC(c2ccccc2)=Nc2ccccc2N1 (stereo not drawn),i,8.7%,17.6%,i,35.5µM*,-21.1%
CN(C)c1ccc(NC(=S)NCC2CCCO2)cc1 (stereo not drawn),i,-7.6%,-3.4%,i,7.6%,0.0%
O=C(NCCc1ccccc1)C1C(=O)Nc2ccccc2C(=O)N1C1CCCCC1 (stereo not drawn),i,/,/,i,?,12.6µM*
CC(=O)O[C@]1(C(C)=O)CC[C@H]2[C@@H]3C=C(Cl)C4=CC(=O)[C@@H]5C[C@@H]5[C@]4(C)[C@H]3CC[C@@]21C,i,20.6µM*,5.0%,i,22.8%,9.4%
CC(Oc1ccccc1)C(=O)Nc1nnc(S(=O)(=O)N(C)c2ccccc2)s1 (stereo not drawn),i,12.6µM*,0.3%,i,14.4%,5.2%
N/C(=N\OC(=O)CCC1CCCCC1)c1cccnc1,i,-10.8%,4.3%,i,12.6µM*,-0.6%
O=C(Nc1cccc(Cl)c1)C1CCCN(c2nn3cc(-c4ccc(F)cc4)nc3s2)C1 (stereo not drawn),i,/,/,i,?,/
CCOc1ccc(N2C(=O)CC(N3CCN(c4ccc(Cl)cc4)CC3)C2=O)cc1 (stereo not drawn),i,-1.4%,1.2%,i,14.1µM*,-15.3%
COc1ccc(/C=C/C(=O)N2CCCc3ccccc32)cc1,i,28.7%,/,/,20µM*,-1.0%
Oc1ccccc1C=NNC(=S)NC1CC2C=CC1C2 (stereo not drawn),?,/,/,i,12.6µM*,?
Cc1ccc2c(c1)-c1c(cnc3cc(-c4ccc(Cl)cc4)nn13)CO2,i,/,/,i,21.8%,/
CCNC(=O)O/N=C1\CCCCC1c1ccc([N+](=O)[O-])cc1[N+](=O)[O-] (stereo not drawn),i,-29.1%,5.4%,i,14.1µM*,-4.6%
CCN(CC)CCCN(C(=O)c1ccc(OC)cc1)c1nc(-c2ccc(OC)cc2)cs1,i,-4.4%,17.8%,i,8.4%,-1.1%
COCc1c(C(=O)NCC2COc3ccccc3O2)oc2ccccc12 (stereo not drawn),i,19.5%,3.2%,i,31.6µM*,0.8%
Cc1nn(Cc2cccc(C(=O)Nc3ccn(Cc4c(F)c(F)cc(F)c4F)n3)c2)c(C)c1[N+](=O)[O-],i,0.3%,-3.2%,i,0.0%,-2.2%
CCCCN(CCCC)S(=O)(=O)c1ccc(NC(=O)c2cccs2)cc1,i,13.6%,/,2µM*,-29.2%,-2.5%
CC(C)(C)CCN1C[C@@H]2C(CNC(=O)c3cc(Cl)cc(Cl)c3)[C@@H]2C1 (stereo partly drawn),/,/,/,i,/,/
CCOC(=O)C(=Cc1cc(=O)c(OC)co1)C(=O)OCC,i,1.0%,-1.9%,i,12.6µM*,8.3%
